Screening results (PubChem BioAssay)
Shiga toxin inh – Shiga toxin inhibition | Vero cells, Shiga toxin protein synthesis inhibition reporter | inhibition, % at 38.7 µM | actives 9.2% (n = 290,000); in the data active = inhibition mostly above about 28%, no sharp cut-off; inactive = mostly below about 43%
Marburg entry inh – Marburg virus entry inhibition; actives 1.8% (n = 300,000); Potency, µM (series often up to 37.8 µM), hits mostly inhibitors; AID 540276; Marburg virus pseudotyped entry inhibition, cell reporter; calls by dose curve; tested in HEK293 cells
Cycloheximide cs – counter-screen for Shiga toxin inhibitors: cycloheximide protein synthesis inhibition; max response, %; actives 12% (n = 300,000); cell reporter, cycloheximide protein synthesis inhibition counterscreen; in the data active = max response mostly above about 13%, no sharp cut-off; inactive = mostly below about 14%; note: read at 38.3 µM for the half of the compounds with a filed dose
LASV entry inh – inhibitors of Lassa virus binding or cell entry; Lassa virus pseudotype entry inhibition, cell reporter; Potency, µM (doses to about 37.9 µM), hits mostly inhibitors; actives 1.2% (n = 300,000); calls by dose curve; tested in HEK293 cells; note: nearly all actives have a fitted effect of over 50% in size
Of the large screens only hits and unclear results are named; the others gave an inactive call. An excerpt weighted towards active compounds, which were near 12% of everything screened.

COc1cccc(NC(=O)c2sc(Cl)nc2C)c1	Cycloheximide cs 13 (no result: Shiga toxin inh)
Cc1ccc(Nc2nc(N)nc(CN3CCc4ccccc4C3)n2)cc1	Marburg entry inh inconclusive, LASV entry inh 23.1µM
Cc1ccc(-c2ccc(CCC(=O)O)o2)cc1	Shiga toxin inh 45, Cycloheximide cs 38
CC(C)NC(C)Cc1ccc(I)cc1 (stereo not given)	Marburg entry inh 16µM (no result: Shiga toxin inh, Cycloheximide cs)
CCOc1ccc(S(=O)(=O)Oc2ccc3ccccc3c2)cc1	Shiga toxin inh 43, Cycloheximide cs 29
O=C(Nc1cccnc1Cl)c1cc(-c2ccco2)on1	Shiga toxin inh 82.6, Cycloheximide cs 40.9
COc1cccc2c(Cl)c(CC=C(Cl)Cl)c(C)nc12	none
O=C(O)c1cc(S(=O)(=O)Nc2ccc3c(c2)OCCO3)c(Cl)cc1Cl	Shiga toxin inh 137, Cycloheximide cs 73 (no result: Marburg entry inh, LASV entry inh)
Cc1ccc(-n2nc3ccc(NC(=O)C(C)C)cc3n2)cc1	Shiga toxin inh 119, Cycloheximide cs 54, LASV entry inh inconclusive
Cc1ccc(-c2nc3ccccc3o2)cc1NC(=S)NC(=O)c1cccs1	Shiga toxin inh 98, Cycloheximide cs 32
Cc1ccc2nc(NC(=S)NC(=O)c3ccc(OC(C)C)cc3)sc2c1	none (no result: LASV entry inh)
CC1=NN(c2ccccc2)C(=O)/C1=C\c1cc(C)n(C)c1C	Shiga toxin inh 49, Cycloheximide cs 29
CCC(=NCCO)c1c(O)n(C2CCCCC2)c(=O)[nH]c1=O	none
O=C(NCN1CCOCC1)c1cnccn1	none
NC(N)=NCCCCN=C(N)N	Marburg entry inh inconclusive (no result: Shiga toxin inh, Cycloheximide cs)
O=C(/C=C/c1cccc([N+](=O)[O-])c1)NCC1CCCO1 (stereo not given)	none
CC(C)(CCCCCCCCCCC(C)(C)CC(=O)O)CC(=O)O	none (no result: Marburg entry inh, LASV entry inh)
O=C(NC(=S)Nc1ccccc1Br)C1CCCC1	Shiga toxin inh 143, Cycloheximide cs 38 (no result: Marburg entry inh, LASV entry inh)
Nc1nc2ccccc2n1/N=C/c1ccc(Br)cc1	Shiga toxin inh 93, Cycloheximide cs 43
C/C(CCC(=O)OC[C@@H]1O[C@H](C#Cc2ccccc2)C=C[C@@H]1Oc1ccc(C)cc1)=N/OC[C@@H](O)[C@H]1O[C@H]2OC(C)(C)O[C@H]2[C@@H]1O	none (no result: Shiga toxin inh, Cycloheximide cs, LASV entry inh)
O=C(N/N=C1\C[C@@H](O)[C@@H](O)[C@@H]2[C@@H]3C(=O)N(Cc4ccc5c(c4)OCO5)C(=O)[C@@H]3CC[C@H]12)OCc1ccccc1	none (no result: Shiga toxin inh, Cycloheximide cs, LASV entry inh)
Cc1ccc(/C=N/NC(=S)N2CCOCC2)cc1	Shiga toxin inh 82.6, Cycloheximide cs 57.0, LASV entry inh inconclusive
CCOC(=O)C1CCCN(C(=O)c2ccc3nc(-c4ccccc4)c(-c4ccccc4)nc3c2)C1 (stereo not given)	none (no result: Marburg entry inh, LASV entry inh)
Cc1ccc(-c2nc(-c3ccccn3)no2)cc1Cl	Marburg entry inh inconclusive, LASV entry inh 1.4µM
NC(=O)c1ccccc1N/C=C/C(=O)c1cccs1	Shiga toxin inh 45, Marburg entry inh inconclusive, Cycloheximide cs 44, LASV entry inh inconclusive
NC(=S)N/N=C/c1ccc2c(c1)OCCO2	Cycloheximide cs 28, LASV entry inh inconclusive
COc1ccc(C=O)cc1CSc1ccccn1	Cycloheximide cs 11
C=COC(=O)c1sc2nc(C)cc(C)c2c1N	none
Cc1c(/C=N/NC(=O)c2ccc(O)cc2)c2ccccn2c1C(=O)c1ccc(F)cc1	Marburg entry inh inconclusive, LASV entry inh 11µM
Oc1ccc(-c2nccc(-c3ccc(Br)cc3)n2)cc1	Shiga toxin inh 40.3, Cycloheximide cs 17.2 (no result: Marburg entry inh, LASV entry inh)
COc1ccc(NC(=O)Nc2ccc(OCc3ccccc3)cc2)cn1	none (no result: Marburg entry inh, LASV entry inh)
COc1cccc(C2Oc3ccccc3C3CC(c4cccs4)=NN32)c1 (stereo not given)	Shiga toxin inh 79, Cycloheximide cs 51
O=C(NCCc1ccco1)c1cc(COc2cccc(C(F)(F)F)c2)on1	none
COCCN(C(=O)c1ccc(OCC(C)C)cc1)c1c(N)n(Cc2ccccc2)c(=O)[nH]c1=O	none (no result: Shiga toxin inh, Cycloheximide cs)
Nc1nc(Nc2ccccc2)nc(NCc2ccco2)c1[N+](=O)[O-]	Marburg entry inh inconclusive
Cn1cc(-c2cc(C(=O)O)on2)cn1	none (no result: Marburg entry inh, LASV entry inh)
COC(=O)c1ccccc1NC(=O)c1sc(Cl)nc1C	Shiga toxin inh 80, Cycloheximide cs 15
CN(C)CCC(c1ccccc1)c1ccccn1 (stereo not given)	Marburg entry inh inconclusive
CCOc1ccc(-c2c(C(=O)N/N=C(\C)c3ccco3)nnn2-c2nonc2N)cc1	none (no result: Marburg entry inh, LASV entry inh)
COc1ccc(C(=O)Nc2ccccc2C(=O)N/N=C/c2ccccn2)cc1OC	Shiga toxin inh 45.1, Marburg entry inh inconclusive, Cycloheximide cs 33.9, LASV entry inh 10µM
CC(C)c1c(C(=O)N/N=C/c2cccc(OCc3ccc(F)cc3)c2)nnn1-c1nonc1N	Marburg entry inh inconclusive, LASV entry inh inconclusive
O=C(NCc1ccc2c(c1)OCO2)c1cccs1	none
CS(=O)(=O)N1CCC(Oc2ccccc2C(=O)NC2CCCCCC2)CC1	Cycloheximide cs 16.9
CCN(CC)CCCNc1nc(-c2ccccc2)nc2ccccc12	Marburg entry inh 16µM, LASV entry inh inconclusive
Cc1ccc(N(C)S(=O)(=O)c2ccc(-c3coc(C)n3)cc2)cc1	none (no result: Shiga toxin inh, Marburg entry inh, Cycloheximide cs)
CCOC(=O)C(=CNc1cccnc1Oc1ccc(C)c2c1CCC2)C(=O)OCC	none
CN1C/C(=C/c2ccncc2)C(=O)/C(=C/c2ccncc2)C1	Cycloheximide cs 32, LASV entry inh inconclusive
C[C@]12CC[C@@H]3c4ccc(O)cc4C[C@@H](CCCCCCCCCS(=O)CCCC(F)(F)C(F)(F)F)[C@H]3[C@@H]1CC[C@@H]2O (stereo not given in full)	Marburg entry inh inconclusive, LASV entry inh 3.3µM (no result: Shiga toxin inh, Cycloheximide cs)
Cc1ccc(NC(=O)Cn2cnc3c(oc4ccccc43)c2=O)cc1Cl	none (no result: Shiga toxin inh, Marburg entry inh, Cycloheximide cs)
Cn1c(=NC(=O)COc2ccccc2)sc2ccccc21	Shiga toxin inh 78, Cycloheximide cs 42 (no result: Marburg entry inh, LASV entry inh)
CCCC[C@@H](C)/C=C(C)/C=C(\C)C(=O)NC1=C[C@@](O)(/C=C/C=C/C=C/C(=O)NC2=C(O)CCC2=O)[C@@H]2O[C@@H]2C1=O	none (no result: Marburg entry inh, LASV entry inh)
Cc1cc(NC(=O)C2CCC2)n(-c2ccccn2)n1	none
CC(OC(=O)c1ccccc1Oc1ccccc1)C(=O)NC1CC1 (stereo not given)	none
O=S(=O)(Nc1ccccc1C(F)(F)F)c1ccc(-c2ccccn2)s1	none (no result: Marburg entry inh, LASV entry inh)
COc1cccc(S(=O)(=O)NCc2ccc(C(=O)NCC3CCCO3)cc2)c1 (stereo not given)	Shiga toxin inh 45.5
Cc1nc(CSc2ccc(Br)cc2)cs1	Shiga toxin inh 49, Cycloheximide cs 23, LASV entry inh inconclusive
OCCNCc1cc(Br)ccc1OCc1ccc(Cl)cc1Cl	Marburg entry inh 11.2µM, LASV entry inh 11.2µM
COCCOCCn1c(/C=C/c2ccccc2)nc2ccccc21	Marburg entry inh inconclusive, Cycloheximide cs 20, LASV entry inh inconclusive
O=C(O)c1cc(N/N=C/c2ccc3c(c2)OCO3)ccc1Cl	Shiga toxin inh active, Marburg entry inh 2.5µM, Cycloheximide cs 80, LASV entry inh inconclusive
COc1ccc(-c2csc(NC(=O)Cc3ccccc3F)n2)c(OC)c1	Marburg entry inh inconclusive, Cycloheximide cs 14.3, LASV entry inh inconclusive
CC(=O)C1C(=O)CC(C)(O)C(C(C)=O)C1c1ccccc1 (stereo not given)	none
Cc1ncc(CO)c(CNc2ccc(Oc3ccccc3)cc2)c1O	LASV entry inh inconclusive
S=C(NCCCc1ccccc1)Nc1ccc(Cl)cc1	none
CN1CCC(N(CCc2ccccc2)C(=O)CCC(=O)O)CC1	none
N#C/C(=N\Nc1cccc([N+](=O)[O-])c1)C(=O)c1ccc(Br)cc1	Marburg entry inh inconclusive (no result: LASV entry inh)
